In PubChem BioAssay:
Calls of active or inactive are those of the source.

Legend:
[1] = small-molecule microarray binders of probe aShh, primary screen, biochemical, biotinylated probe, 635/667 nm fluorescence (AID 1114); settings: higher = more signal;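 note: probe is biotin-labelled aShh protein from a stem cell growth factor screen; measures binding of labelled protein to compounds printed on the slide; score merges feature fluorescence at 667 nm with signal-to-noise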
[2] = small-molecule microarray binders of probe aNog, primary screen, biochemical, biotinylated probe, 635/667 nm fluorescence (AID 1115); settings: higher = more signal;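 note: probe is biotinylated aNog protein used at 0.15 µg/mL for 1 h at 4 C; z-score combines 667 nm fluorescence of each spot with its signal to noise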
[3] = molecular target: Torsin-1A-interacting protein 1 (Homo sapiens) (UniProt Q5JTV8); experiment: LAP1 binders from COS7 cell lysate, primary screen, small-molecule microarray, 635/667 nm fluorescence (AID 1116); settings: COS7-hLAP1 lysate binding, 635 nm fluorescence, higher = more signal
Sequence of Torsin-1A-interacting protein 1 (Homo sapiens) (Q5JTV8 whole entry, looked up): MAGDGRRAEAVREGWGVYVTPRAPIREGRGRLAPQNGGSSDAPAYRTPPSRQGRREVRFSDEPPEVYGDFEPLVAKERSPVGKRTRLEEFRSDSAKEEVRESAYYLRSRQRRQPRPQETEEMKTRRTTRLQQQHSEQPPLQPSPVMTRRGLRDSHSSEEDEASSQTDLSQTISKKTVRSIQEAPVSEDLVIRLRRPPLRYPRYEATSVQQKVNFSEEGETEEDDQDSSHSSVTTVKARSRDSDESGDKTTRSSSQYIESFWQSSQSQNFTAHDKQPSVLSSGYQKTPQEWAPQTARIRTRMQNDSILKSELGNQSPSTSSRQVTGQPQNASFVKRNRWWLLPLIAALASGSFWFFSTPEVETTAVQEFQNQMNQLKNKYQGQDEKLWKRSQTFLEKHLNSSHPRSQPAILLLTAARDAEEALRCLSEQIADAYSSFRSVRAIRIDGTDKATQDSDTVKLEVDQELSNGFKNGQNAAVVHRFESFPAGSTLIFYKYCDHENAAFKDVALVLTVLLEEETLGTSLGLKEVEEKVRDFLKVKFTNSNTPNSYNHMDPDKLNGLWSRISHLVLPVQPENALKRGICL

Albumin (Bos taurus) = Albumin (Bos taurus) (UniProt P02769); experiment: bovine serum albumin binders on microarray, profiling panel, artefact control for SMM control protein annotation, biochemical, small-molecule microarray, Alexa647 label, 635/667 nm fluorescence (AID 1118); settings: BSA-A647 binding, fluorescence 635 nm, higher = more signal;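 note: score merges 667 nm emission intensity and signal-to-noise per printed compound spot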
Sequence of Albumin (Bos taurus) (P02769 whole entry, looked up): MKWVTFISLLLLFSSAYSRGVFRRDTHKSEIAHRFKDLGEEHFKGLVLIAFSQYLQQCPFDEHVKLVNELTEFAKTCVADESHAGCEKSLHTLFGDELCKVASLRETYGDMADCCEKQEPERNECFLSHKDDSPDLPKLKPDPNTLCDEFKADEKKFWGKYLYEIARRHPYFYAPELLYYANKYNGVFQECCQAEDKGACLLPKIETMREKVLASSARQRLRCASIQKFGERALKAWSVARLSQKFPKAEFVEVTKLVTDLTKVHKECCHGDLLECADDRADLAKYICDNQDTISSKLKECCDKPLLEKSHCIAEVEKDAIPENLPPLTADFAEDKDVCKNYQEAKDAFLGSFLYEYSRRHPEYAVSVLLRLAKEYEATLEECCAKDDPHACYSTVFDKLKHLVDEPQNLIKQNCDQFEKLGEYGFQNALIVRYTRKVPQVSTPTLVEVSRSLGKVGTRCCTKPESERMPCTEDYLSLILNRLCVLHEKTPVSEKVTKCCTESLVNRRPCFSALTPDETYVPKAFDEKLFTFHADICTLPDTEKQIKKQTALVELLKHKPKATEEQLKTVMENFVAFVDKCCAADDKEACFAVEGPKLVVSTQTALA

[4] = small-molecule microarray binders of probe aXIP, primary screen, biochemical, NeuroSMM set, 635/667 nm fluorescence (AID 1119); settings: higher = more signal, called active from +8 up or from −8 down;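 note: probe is the protein aXip251-270 applied at 1 µg/mL to compound-printed slides; binding of probe to printed compounds measured as 667 nm fluorescence plus signal to noise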
[5] = small-molecule binders of probe aNOTCH3, primary screen, biochemical, small-molecule microarray, 635/667 nm fluorescence (AID 1120); settings: higher = more signal;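 note: probe is a biotin-tagged antibody raised against NOTCH3 rather than NOTCH3 protein; score merges spot fluorescence near 667 nm with spot signal to noise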
[6] = small-molecule binders of probe aNOTCH2, primary screen, biochemical, small-molecule microarray, 635/667 nm fluorescence (AID 1121); settings: higher = more signal;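 note: score merges feature fluorescence read at 667 nm with its signal to noise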
[7] = molecular target: Carbonic anhydrase 2 (Homo sapiens) (UniProt P00918); experiment: CAII small-molecule binders, profiling panel, biochemical, small-molecule microarray, Alexa647-labelled CAII (AID 1122); settings: CAII-A647 binding fluorescence, higher = more signal
[8] = COS7 lysate on small-molecule microarray, probe aHis, 635 nm (AID 1123); settings: COS7 cell lysate, fluorescence, higher = more signal;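 note: z-score combines 667nm fluorescence intensity with signal-to-noise per printed compound spot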
[9] = compound binding in COS7 lysate, probe aLAP1, primary screen, cell lysate, small-molecule microarray (AID 1124); settings: probe aLAP1, fluorescence, higher = more signal;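 note: lysate comes from COS7 cells expressing LAP1 and is applied at 0.3 µg/mL; score merges spot fluorescence near 667 nm with signal-to-noise over triplicate slides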
Sam68 (KHDRBS1) = experiment: Sam68 small-molecule binders, primary screen, biochemical, small-molecule microarray, 635 nm fluorescence (AID 1125); settings: small-molecule microarray binding, higher = more signal;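 note: score merges 667 nm channel intensity with signal to noise over triplicate slides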
[10] = tested on: Chordin-like protein 2 (CHRDL2); experiment: CHRDL2 small-molecule binders, primary screen, biochemical, small-molecule microarray, 635 nm fluorescence (AID 1126); settings: small-molecule microarray binding, fluorescence 635 nm; higher = more signal;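 note: printed compound slides probed with Chrdl2 protein at 4 µg/mL for 1 h at 4 C; score merges 667 nm emission intensity with signal to noise over three replicate slides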
[11] = molecular target: Concanavalin-A (Canavalia ensiformis) (UniProt P02866); experiment: ConA small-molecule binders, primary screen, artefact control for SMM control protein annotation, biochemical, small-molecule microarray, Alexa647 label, 635 nm (AID 1127); settings: ConA-A647 binding fluorescence, higher = more signal;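 note: z combines 667 nm emission intensity with signal-to-noise across three replicate slides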
Sequence of Concanavalin-A (Canavalia ensiformis) (P02866 whole entry, looked up): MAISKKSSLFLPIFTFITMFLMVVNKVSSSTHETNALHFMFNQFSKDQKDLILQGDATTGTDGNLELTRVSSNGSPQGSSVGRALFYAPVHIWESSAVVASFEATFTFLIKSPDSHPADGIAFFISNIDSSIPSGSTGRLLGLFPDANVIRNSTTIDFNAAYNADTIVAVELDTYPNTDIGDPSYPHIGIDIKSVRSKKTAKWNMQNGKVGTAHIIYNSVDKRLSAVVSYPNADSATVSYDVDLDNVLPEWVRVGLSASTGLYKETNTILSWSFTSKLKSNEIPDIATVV

[12] = anti-His antibody binders, primary screen, artefact control for SMM control protein annotation, biochemical, small-molecule microarray, 635 nm fluorescence (AID 1128); settings: anti-His Alexa647 antibody binding, higher = more signal;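 note: score merges feature fluorescence with signal-to-noise for each printed compound spot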
[13] = tested on: Human papillomavirus type 1a E7 protein (residues 1-88); experiment: HPV1a E7 small-molecule binders, primary screen, biochemical, small-molecule microarray, residues 1-88, 635 nm (AID 1129); settings: small-molecule microarray binding, fluorescence 635 nm; higher = more signal
[14] = molecular target: Focal adhesion kinase 1 (Homo sapiens) (UniProt Q05397); experiment: small-molecule microarray binders of FAK, primary screen, biochemical, 635/667 nm fluorescence, BSA, DTT (AID 1130); settings: PTK2 binding, 635 nm fluorescence, higher = more signal;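 note: composite of spot emission at 667 nm and signal to noise over triplicate slides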
Sequence of Focal adhesion kinase 1 (Homo sapiens) (Q05397 whole entry, looked up): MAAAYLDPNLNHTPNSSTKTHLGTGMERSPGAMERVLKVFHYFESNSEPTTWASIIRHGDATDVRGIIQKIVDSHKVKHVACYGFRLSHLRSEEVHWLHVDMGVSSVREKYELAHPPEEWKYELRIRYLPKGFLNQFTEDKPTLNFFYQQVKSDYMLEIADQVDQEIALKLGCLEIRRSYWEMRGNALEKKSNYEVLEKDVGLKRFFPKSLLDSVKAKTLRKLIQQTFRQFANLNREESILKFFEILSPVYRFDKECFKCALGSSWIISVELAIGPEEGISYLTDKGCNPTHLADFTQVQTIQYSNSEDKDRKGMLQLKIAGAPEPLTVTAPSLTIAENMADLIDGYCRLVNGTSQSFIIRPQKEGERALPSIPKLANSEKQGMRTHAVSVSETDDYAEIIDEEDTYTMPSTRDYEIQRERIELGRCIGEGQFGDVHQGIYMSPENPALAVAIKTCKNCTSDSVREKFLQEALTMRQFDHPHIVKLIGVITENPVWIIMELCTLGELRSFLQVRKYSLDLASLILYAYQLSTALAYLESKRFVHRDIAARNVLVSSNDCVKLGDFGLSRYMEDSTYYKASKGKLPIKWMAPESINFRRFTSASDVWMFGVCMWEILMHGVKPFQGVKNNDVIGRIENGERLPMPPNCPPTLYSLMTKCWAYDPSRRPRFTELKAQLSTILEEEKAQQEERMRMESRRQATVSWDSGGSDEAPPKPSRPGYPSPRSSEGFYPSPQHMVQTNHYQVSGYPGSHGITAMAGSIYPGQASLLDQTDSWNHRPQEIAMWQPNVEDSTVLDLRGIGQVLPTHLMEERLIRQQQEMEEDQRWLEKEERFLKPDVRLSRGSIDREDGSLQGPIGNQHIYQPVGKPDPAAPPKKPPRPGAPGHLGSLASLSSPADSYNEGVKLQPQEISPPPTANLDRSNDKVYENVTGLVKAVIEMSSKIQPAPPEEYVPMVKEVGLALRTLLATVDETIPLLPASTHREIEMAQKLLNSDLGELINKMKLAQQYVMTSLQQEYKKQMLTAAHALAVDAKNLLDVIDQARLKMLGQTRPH

[15] = tested on: Fibrinogen (Alexa647-labelled); experiment: fibrinogen binders on compound microarrays, profiling panel, artefact control for SMM control-protein annotation, biochemical, small-molecule microarray, 635/667 nm fluorescence (AID 1131); settings: fibrinogen-A647 binding fluorescence, higher = more signal;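 note: z-score merges 667 nm fluorescence with per-spot signal-to-noise over triplicate slides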
[16] = molecular target: Follistatin (Homo sapiens) (UniProt P19883); experiment: follistatin binders on small-molecule microarrays, primary screen, biochemical, small-molecule microarray, 635/667 nm fluorescence (AID 1132); settings: FST binding, 635 nm fluorescence, higher = more signal
Sequence of Follistatin (Homo sapiens) (P19883 whole entry, looked up): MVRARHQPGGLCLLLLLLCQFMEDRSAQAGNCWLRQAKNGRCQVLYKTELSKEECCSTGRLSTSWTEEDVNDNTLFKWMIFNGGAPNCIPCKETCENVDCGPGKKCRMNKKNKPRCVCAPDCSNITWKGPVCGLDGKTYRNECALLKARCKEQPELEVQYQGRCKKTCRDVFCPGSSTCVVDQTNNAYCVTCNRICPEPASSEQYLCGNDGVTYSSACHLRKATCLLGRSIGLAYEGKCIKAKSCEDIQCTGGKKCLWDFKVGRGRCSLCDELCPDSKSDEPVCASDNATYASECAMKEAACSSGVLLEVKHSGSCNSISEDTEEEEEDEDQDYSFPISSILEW

[17] = molecular target: Fibroblast growth factor 2 (Homo sapiens) (UniProt P09038); experiment: FGF2 binders on small-molecule microarrays, primary screen, biochemical, small-molecule microarray, 635/667 nm fluorescence (AID 1133); settings: small-molecule microarray binding, FGF2, fluorescence 635/667; higher = more signal
Sequence of Fibroblast growth factor 2 (Homo sapiens) (P09038 whole entry, looked up): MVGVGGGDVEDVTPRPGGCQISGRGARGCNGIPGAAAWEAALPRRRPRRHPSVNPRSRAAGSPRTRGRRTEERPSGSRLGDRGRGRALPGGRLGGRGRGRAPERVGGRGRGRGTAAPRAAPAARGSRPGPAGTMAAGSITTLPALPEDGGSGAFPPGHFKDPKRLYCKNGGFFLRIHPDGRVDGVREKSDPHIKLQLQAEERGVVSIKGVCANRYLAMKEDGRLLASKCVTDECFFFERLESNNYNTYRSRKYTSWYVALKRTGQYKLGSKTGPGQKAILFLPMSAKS

[18] = mitochondrial membrane potential change in A549 cells, profiling panel, cell-based, JC-1 fluorescence, basal, 24 h, 100 nL (AID 1138); settings: higher = more signal;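 note: A549 lung adenocarcinoma cells under basal conditions with no added stimulus; test concentration not given here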

| SMILES | composite z-score [1] | composite z-score [2] | composite z-score [3] | composite z-score (Albumin (Bos taurus)) | composite Z-score [4] | composite z-score [5] | composite z-score [6] | composite z-score [7] | composite z-score [8] | composite z-score [9] | composite z-score (Sam68 (KHDRBS1)) | composite z-score [10] | composite z-score [11] | composite z-score [12] | composite z-score [13] | composite z-score [14] | composite z-score [15] | composite z-score [16] | composite z-score [17] | z-score [18] |
| --- | --- | --- | --- | --- | --- | --- | --- | --- | --- | --- | --- | --- | --- | --- | --- | --- | --- | --- | --- | --- |
| CCOC(=O)C[C@H]1[C@H](OC(=O)c2ccc(-c3ccccc3)cc2)[C@@H](NC(=O)c2ccccc2)c2cc(OCCCO)ccc2N1C(=O)c1ccccc1 | 0.275 | 0.165 | 0.67 | 0.842 | 0.0948 (inactive) | 0.0162 | -0.0232 | 0.395 | 1.67 | 0.658 | 1.33 | -0.519 | 0.818 | 0.698 | 0.925 | 0.372 | 0.851 | -0.129 | 0.253 | 2.3 |
| COC(=O)[C@@]1(CCC(=O)OC(C)(C)C)COC(c2ccc(OCCCO)cc2)=N1 | -0.0626 | 0.424 | -0.123 | -1.01 | -0.378 (inactive) | -0.239 | -0.147 | 0.558 | 0.214 | 0.993 | -0.724 | -2.22 | -1.8 | -1.22 | -1.66 | -0.15 | -2.51 | -2.21 | -1.64 | -0.122 |
| CCOC(=O)C[C@H]1[C@H](OC(=O)c2cc3ccccc3oc2=O)[C@@H](NC(=O)c2ccccc2)c2cc(OCCCO)ccc2N1C(=O)Cc1ccc(OC)cc1 | -0.138 | 0.23 | 0.44 | -0.0029 | -0.0478 (inactive) | 0.0488 | -0.0578 | 0.467 | 0.257 | 0.324 | 0.382 | 0.357 | 0.773 | -0.657 | 0.345 | 0.5 | 0.465 | 0.856 | 0.948 | -0.42 |
| COc1ccc([Si](C)(C)[C@H]2[C@H](CC(=O)N(CCO)Cc3ccccc3)O[C@@]3(C(=O)N(Cc4ccc(N5CCC5=O)cc4)c4ccccc43)[C@@H]2C)cc1 | 0.0434 | -0.231 | 1.25 | 0.101 | 0.506 (inactive) | -0.219 | -0.141 | 0.339 | 0.888 | 0.371 | -0.114 | 0.286 | 0.385 | 0.122 | -0.178 | 0.13 | 0.158 | 0.41 | 0.11 | 0.0735 |
| CC(C)C[C@@H]1NC(=O)[C@@H]2C[C@H](C(=O)NCCCCCNC(=O)CS)[C@H](c3cccc(OCCO)c3)N2C1=O | 0.242 | 0.418 | 1.25 | -1.16 | 0.262 (inactive) | 0.0469 | -0.0624 | 0.588 | 1.47 | -0.383 | 1.31 | 0.767 | 1.18 | 2.82 | 1.18 | 1.35 | 0.837 | 1.38 | 1.3 | -0.018 |
| COC(=O)C(CC#Cc1ccc2c(c1)[C@]1(C(=O)N2)[C@H](C(N)=O)[C@H]2C(=O)O[C@H](c3ccccc3)[C@H](c3ccccc3)N2[C@@H]1c1ccc(O)cc1)C(=O)OC | 0.373 | -0.446 | 0.659 | 0.201 | 0.0742 (inactive) | 0.122 | 0.0286 | 0.803 | 1.15 | 0.478 | -0.942 | -1.33 | -1.92 | 0.62 | -0.328 | 0.418 | -1.59 | -0.919 | -0.292 | -1.07 |
| C=CCN1C(=O)[C@@]2(O[C@@H](CCO)[C@H]([Si](C)(C)c3ccc(OC)cc3)[C@H]2C)c2cc(N(C=O)c3ccccc3)ccc21 | -0.138 | 0.238 | 0.473 | 0.377 | 0.459 (inactive) | -0.0918 | -0.0895 | 0.246 | 0.396 | 0.222 | 0.807 | -0.332 | 0.67 | 1.03 | 0.721 | -0.115 | 0.373 | 0.203 | 0.0479 | -0.688 |
| C=C(/C(=C/C[C@H](OC(C)=O)c1cccc(OCCO)c1)c1cc(C(=O)OC)ccc1OC)C(C)C | -0.0337 | 0.209 | 0.19 | 0.103 | 0.307 (inactive) | -0.0918 | -0.126 | 0.38 | 0.866 | 0.172 | 0.177 | -0.767 | -0.319 | -0.604 | -0.389 | 0.445 | -0.624 | -0.288 | -0.0132 | 3.18 |
| COC(=O)C1=CC(c2ccc(CO)cc2)=CC(C2CC2)N(C)C=C1C(=O)OC (stereo not given) | 0.111 | 0.407 | 2.82 | 0.965 | 0.498 (inactive) | -0.0903 | -0.0617 | 0.874 | 1.73 | 0.969 | 0.862 | -0.73 | -0.0948 | 0.822 | -0.203 | 0.883 | 0.707 | -0.743 | -0.326 | 1.63 |
| C=C1C=C(Br)C2(OCCCO2)[C@H]2OC12 (stereo not given in full) | 0.0684 | -0.491 | -0.0068 | -0.888 | 2.51 (inactive) | 0.0642 | -0.148 | -0.128 | -0.529 | -0.0289 | -0.404 | 0.646 | -0.71 | -1.16 | -0.315 | 0.0354 | -1.01 | 0.442 | 0.245 | 0.939 |
| CC(C)C(CO)N1C(=O)[C@@H]2C3C(=O)OCCC/C=C\[C@H]3OC23C=CCN(C(C)C)C(=O)[C@@H]13 (stereo not given in full) | -0.0035 | 0.0599 | 1.69 | -1.36 | 1.77 (inactive) | -0.214 | -0.168 | 0.865 | 1.37 | 1.95 | 0.879 | -1.5 | -0.341 | -1.74 | -0.809 | 0.0086 | -0.935 | -1.05 | -0.993 | 0.743 |
| C/C=C/[C@@H](CCn1cc(CCO[Si](C(C)C)(C(C)C)C(C)C)nn1)[Si](C)(C)c1ccc(OC)cc1 | -0.323 | -0.866 | -0.24 | -1.72 | -0.535 (inactive) | -0.337 | -0.234 | -0.609 | -0.49 | -0.0321 | -1.07 | -1.8 | -2.84 | -0.588 | -0.668 | -0.168 | -1.56 | -2.11 | -0.888 | 4.63 |
| CO[C@H]1O[C@H](CO)[C@@H](OC(=O)CCc2ccccc2)[C@@H]2OC(=O)[C@H](Cc3ccccc3)C/C=C/C[C@@H](Cc3ccccc3)C(=O)O[C@@H]12 | -0.471 | 0.248 | 0.108 | -0.707 | 0.508 (inactive) | -0.19 | -0.0928 | 0.746 | 0.75 | -0.662 | 0.506 | -0.845 | -1.04 | -0.13 | -0.109 | 0.186 | -0.565 | -0.618 | -0.38 | 1.01 |
| C=CCN1C(=O)[C@@]2(O[C@@H](CCn3cc(CCO)nn3)[C@H]([Si](C)(C)c3ccc(OC)cc3)[C@H]2C)c2cc(N3C(=O)c4cccc5cccc3c45)ccc21 | -0.138 | 0.473 | 0.482 | 0.681 | -0.128 (inactive) | -0.0299 | -0.0703 | 0.455 | 0.249 | 0.15 | 0.966 | 0.0449 | 1.09 | 0.29 | 0.511 | 0.608 | 0.807 | 0.816 | 0.973 | -1.38 |
| C=CCN1C(=O)[C@@]2(O[C@@H](CCO)[C@H]([Si](C)(C)c3ccc(OC)cc3)[C@H]2C)c2cc(N3C(=O)c4cccc5cccc3c45)ccc21 | 0.123 | 0.272 | 0.201 | 0.691 | -0.159 (inactive) | 0.0425 | -0.0956 | 0.355 | 0.964 | 1.13 | 0.897 | -0.487 | 1.06 | 2.09 | 1 | 0.617 | 0.302 | -0.233 | -0.145 | -0.456 |
| CC(C)C[C@@H]1NC(=O)[C@@]23C(=O)N[C@@H](Cc4ccccc4)C2[C@H](C)[C@@]2(C)O[C@H]2C3/C=C/C/C=C\CNC(=O)[C@H](Cc2ccccc2)NC1=O (stereo not given in full) | -0.2 | -0.194 | 0.569 | 0.533 | 0.376 (inactive) | -0.0881 | -0.128 | 0.848 | 0.138 | 0.379 | 0.456 | -0.0794 | 0.313 | 2.15 | 0.284 | -0.0582 | 0.894 | 0.515 | 0.31 | 1.22 |
